According to PubChem BioAssay AID1159580 (chemical genetic matrix, 2015):
Values joined by “and” are separate entries in the source; they are usually repeats but may differ in a detail not shown here. Identical values can stand only once. The campaign covered roughly 5,500 compounds. About 2,000 (36%) were called active. Not shown: some 18% with an inconclusive outcome. Rule as the data show it: active = normalized growth mostly below about 0.91 (no sharp cut-off); inconclusive = no clear call, values can overlap the other calls; inactive = mostly above about 0.92. This is one part of the list.

Assay: chemical genetic growth profiling, strain panel (AID 1159580);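 also: tested at 20 µM; growth read once vehicle control cultures reached saturation at 30 °C; 1 = growth at the plate median or of vehicle wells; lower values mean less growth of the strain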
Details: S. cerevisiae deletion strains, growth OD

Measured: normalized growth

NS(=O)(=O)c1cc2c(cc1C(F)(F)F)NC(Cc1ccccc1)NS2(=O)=O (stereo not drawn)
inactive: locus YAL021C, strain ccr4, active compounds read low 1 | locus YAL026C, strain drs2, active compounds read low 0.979 | locus YAL030W, strain snc1, active compounds read low 0.989 | locus YBL061C, strain skt5, active compounds read low 0.986 | locus YBR009C, strain hhf1, active compounds read low 0.988 | locus YBR021W, strain FUR4, active compounds read low 1.02 | locus YBR023C, strain chs3, active compounds read low 0.992 | locus YBR171W, strain sec66, active compounds read low 0.981 | locus YBR229C, strain ROT2, active compounds read low 1 | locus YBR231C, strain swc5, active compounds read low 0.986 | locus YBR279W, strain paf1, active compounds read low 1 | locus YCL011C, strain gbp2, active compounds read low 0.973 | locus YCL016C, strain dcc1, active compounds read low 0.988 | locus YCL029C, strain bik1, active compounds read low 1.01 | locus YCL061C, strain MRC1, active compounds read low 0.991 | locus YCL069W, strain vba3, active compounds read low 1 | locus YCR088W, strain abp1, active compounds read low 0.993 | locus YDL005C, strain med2, active compounds read low 0.991 | locus YDL035C, strain GPR1, active compounds read low 1.02 | locus YDL040C, strain nat1, active compounds read low 1.01 | locus YDL074C, strain BRE1, active compounds read low 0.969 | locus YDL101C, strain DUN1, active compounds read low 1 | locus YDL134C, strain PPH21, active compounds read low 1.02 | locus YDL185W, strain tfp1, active compounds read low 1.01 | locus YDL192W, strain arf1, active compounds read low 1.01 | locus YDR001C, strain nth1, active compounds read low 0.98 | locus YDR069C, strain doa4, active compounds read low 0.997 | locus YDR101C, strain arx1, active compounds read low 0.985 | locus YDR137W, strain rgp1, active compounds read low 0.977 | locus YDR159W, strain sac3, active compounds read low 0.991 | locus YDR162C, strain NBP2, active compounds read low 1.01 | locus YDR195W, strain ref2 0.983 | locus YDR297W, strain sur2, active compounds read low 0.986 | locus YDR318W, strain mcm21, active compounds read low 1.01 | locus YDR334W, strain swr1, active compounds read low 0.953 | locus YDR335W, strain msn5, active compounds read low 0.991 | locus YDR388W, active compounds read low 1.01 | locus YDR392W, strain spt3, active compounds read low 0.943 | locus YDR502C, strain sam2, active compounds read low 0.996 | locus YEL003W, strain gim4, active compounds read low 0.983 | locus YEL037C, strain rad23, active compounds read low 0.984 | locus YEL061C, strain CIN8 (second series), active compounds read low 0.989 | locus YEL061C, strain CIN8, active compounds read low 1 | locus YER015W, strain faa2, active compounds read low 0.992 | locus YER016W, strain bim1, active compounds read low 0.992 | locus YER110C, active compounds read low 1.02 | locus YER111C, strain swi4, active compounds read low 0.999 | locus YER155C, strain BEM2 (second series), active compounds read low 0.974 | locus YER155C, strain BEM2, active compounds read low 0.999 | locus YER167W, strain BCK2, active compounds read low 1.01 | locus YFR010W, strain ubp6, active compounds read low 0.971 | locus YGL078C, strain dbp3, active compounds read low 0.995 | locus YGL086W, strain mad1, active compounds read low 0.99 | locus YGL167C, strain pmr1, active compounds read low 0.989 | locus YGL173C, strain kem1, active compounds read low 0.981 | locus YGL227W, strain vid30, active compounds read low 1 | locus YGL240W, strain doc1, active compounds read low 0.984 | locus YGL248W, strain PDE1, active compounds read low 0.999 | locus YGL253W, strain hxk2, active compounds read low 0.998 | locus YGR135W, strain pre9, active compounds read low 1.04 | locus YGR229C, strain SMI1, active compounds read low 1 | locus YGR252W, strain gcn5, active compounds read low 1.01 | locus YHR013C, strain ard1, active compounds read low 0.967 | locus YHR027C, strain rpn1, active compounds read low 0.971 | locus YHR030C, strain SLT2, active compounds read low 1 and 0.973 | locus YHR079C, strain IRE1 (second series), active compounds read low 1.01 | locus YHR079C, strain IRE1, active compounds read low 0.98 | locus YHR094C, strain hxt1, active compounds read low 1.01 | locus YHR129C, strain ARP1, active compounds read low 1.01 | locus YHR142W, strain chs7, active compounds read low 0.96 | locus YHR200W, strain rpn10, active compounds read low 1.01 | locus YIL066C, strain RNR3, active compounds read low 0.999 | locus YIL073C, strain SPO22, active compounds read low 1.05 | locus YIL125W, strain kgd1, active compounds read low 0.999 | locus YIR030C, strain dcg1, active compounds read low 1.01 | locus YJL092W, strain hpr5, active compounds read low 1 | locus YJL095W, strain BCK1 (second series), active compounds read low 0.997 | locus YJL095W, strain BCK1, active compounds read low 0.97 and 0.978 | locus YJL115W, strain asf1, active compounds read low 0.966 | locus YJL129C, strain trk1, active compounds read low 1 | locus YJL134W, strain LCB3, active compounds read low 1 | locus YJL154C, strain vps35, active compounds read low 0.985 | locus YJL164C, strain tpk1, active compounds read low 0.984 | locus YJL166W, strain qcr8, active compounds read low 0.97 | locus YJL168C, strain set2, active compounds read low 1.01 | locus YJL187C, strain SWE1 (second series), active compounds read low 0.984 | locus YJL187C, strain SWE1, active compounds read low 0.994 | locus YJR043C, strain POL32, active compounds read low 0.982
